According to PubChem BioAssay (EPA / NIEHS):
Results filed as inconclusive are left out. Active and inactive are the calls of the source. The calls were made as follows, unless noted: active = hit-call score of the fitted dose curve at least 0.9, where 1 is the maximum; inconclusive = response in the unintended direction; inactive = score below 0.9.

Assays:
[1] = target: Cellular tumor antigen p53 (Homo sapiens) (UniProt P04637); assay: TOX21_p53_BLA_p2_ratio: Tox21 HCT-116 p53 Agonism Beta-lactamase Assay, Ratio, Phase 2 (AID 2283592)
Chain of Cellular tumor antigen p53 (Homo sapiens) (P04637 whole entry, looked up): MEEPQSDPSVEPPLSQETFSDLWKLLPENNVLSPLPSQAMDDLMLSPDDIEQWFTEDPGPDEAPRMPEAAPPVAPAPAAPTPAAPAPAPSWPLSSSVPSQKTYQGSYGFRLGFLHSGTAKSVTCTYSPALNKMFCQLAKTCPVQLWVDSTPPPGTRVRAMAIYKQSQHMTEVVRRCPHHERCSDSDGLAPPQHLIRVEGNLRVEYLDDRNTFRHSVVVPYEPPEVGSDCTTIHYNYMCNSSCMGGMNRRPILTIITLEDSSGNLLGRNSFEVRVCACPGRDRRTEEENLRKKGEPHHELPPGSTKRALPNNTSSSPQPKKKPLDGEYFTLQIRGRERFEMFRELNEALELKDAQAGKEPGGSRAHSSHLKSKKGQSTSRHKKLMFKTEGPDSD
Procedure, shortened: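 First, HCT116 reporter cells settle for 5 h at 37C. Next, DMSO compound solutions are pinned in (217-fold dilution) and left 16 h. Finally, CCF4-AM substrate is loaded 2 h at room temperature and the 460/530 nm ratio read.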

[2] = TOX21_p53_BLA_p4_viability: Viability Assessment in the Tox21 HCT-116 p53 Agonism Beta-lactamase Assay, Phase 4 (AID 2283597);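 also: hits lower the luminescence signal meaning cytotoxicity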
Procedure, shortened: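 4000 HCT116 cells per well; 5 h attachment; compounds from DMSO, 217-fold dilution; 16 h at 37C. Then CCF4-AM, 2 h RT, followed by CellTiter-Glo, 30 min RT, luminescence. Decrease = cytotoxicity.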

[3] = target: Cellular tumor antigen p53 (Homo sapiens) (UniProt P04637); assay: TOX21_p53_BLA_p5_ratio: Tox21 HCT-116 p53 Agonism Beta-lactamase Assay, Ratio, Phase 5 (AID 2283599)
Procedure, shortened: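 Beta-lactamase reporter ratio (blue 460 nm over green 530 nm, 405 nm excitation) after 2 h CCF4-AM loading, in HCT-116 cells exposed 16 h at 37 C to compounds pinned at 217-fold dilution. Increases relative to DMSO baseline scored.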

[4] = target: Cellular tumor antigen p53 (Homo sapiens) (UniProt P04637); assay: TOX21_p53_BLA_p4_ratio: Tox21 HCT-116 p53 Agonism Beta-lactamase Assay, Ratio, Phase 4 (AID 2283601)
Procedure, shortened: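 Signal is the blue/green (460nm/530nm) ratio of cleaved versus uncleaved CCF4-AM substrate, read after 2 h substrate loading. Cells were HCT116 carrying the p53-responsive beta-lactamase reporter, dosed 16 h at 37C, 5% CO2; CellTiter-Glo measured in parallel.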

[5] = TOX21_p53_BLA_p5_viability: Viability Assessment in the Tox21 HCT-116 p53 Agonism Beta-lactamase Assay, Phase 5 (AID 2283600)
Procedure, shortened: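 Decreased CellTiter-Glo luminescence denotes lost viability. Exposure: 16 h at 37C, 5% CO2, with compounds from DMSO stocks diluted 217-fold in wells of 4000 cells.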

[6] = TOX21_TRB_BLA_Antagonist_Followup_viability: Viability Assessment in the Tox21 Thyroid Hormone Receptor beta Antagonism Beta-lactamase (BLA) Follow-Up Assay (AID 2283961)
Procedure, shortened: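 HEK293T cells with GAL4-human TRβ LBD and UAS-bla reporter, 3,000 cells/well in 2% charcoal-stripped FBS medium; 11-point concentrations in triplicate, 18 h at 37C. Viability from ATP by CellTiter-Glo luminescence, 30 min RT, same plates.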

[7] = test system: Brachyury (BRA) Protein Expression, Deisenroth Lab, TBXT (gene 6862); assay: CCTE_Deisenroth_DEVTOX-GLR_legacy_Bra: (Legacy) CCTE's DevTox GLR-Endo Assay Evaluation of Brachyury (BRA) Protein Expression, Deisenroth Lab (AID 2284329; active = hit-call score of the fitted dose curve at least 0.9, where 1 is the maximum; inactive = score below 0.9)
Procedure, shortened: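 Percent Bra-positive cells, scored by high-content imaging against a threshold of 5x BMAD over the undifferentiated control median, with the 0.2% DMSO median subtracted. RUES2-GLR cultures were dosed twice at 24 h intervals across a 48 h differentiation, at 1 nM–200 uM in ten steps, with n=4 replicates.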

[8] = CCTE_Deisenroth_DEVTOX-GLR_legacy_CellCount: (Legacy) Viability Assessment in CCTE's DevTox GLR-Endo Assay, Deisenroth Lab (AID 2284331; active = hit-call score of the fitted dose curve at least 0.9, where 1 is the maximum; inactive = score below 0.9); settings: actives raise or lower the signal
Procedure, shortened: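 Human pluripotent RUES2-GLR cells differentiated 48 h with two 24-h-interval exposures, 10-point 1 nM–200 uM series, 0.2% DMSO. Fixed nuclei counted by high-content imaging (5 fields/well); bidirectional fit vs DMSO, n≥4.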

[9] = test system: SRY-box transcription factor 17 (SOX17) Protein Expression, Deisenroth Lab, SOX17 (gene 64321); assay: CCTE_Deisenroth_DEVTOX-GLR_legacy_Sox17: (Legacy) CCTE's DevTox GLR-Endo Assay Evaluation of SRY-box transcription factor 17 (SOX17) Protein Expression, Deisenroth Lab (AID 2284341; active = hit-call score of the fitted dose curve at least 0.9, where 1 is the maximum; inactive = score below 0.9); settings: actives raise or lower the signal
Procedure, shortened: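 RUES2-GLR human pluripotent cells differentiated toward endoderm for 48 h, dosed twice at 24 h intervals (1 nM–200 uM, 10 points). Imaging gives % SOX17+ cells (intensity >5x BMAD above pluripotent control median); bidirectional fit versus 0.2% DMSO.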

[10] = test system: SRY-box transcription factor 2 (SOX2) Protein Expression, Deisenroth Lab, SOX2 (gene 6657); assay: CCTE_Deisenroth_DEVTOX-GLR_legacy_Sox2: (Legacy) CCTE's DevTox GLR-Endo Assay Evaluation of SRY-box transcription factor 2 (SOX2) Protein Expression, Deisenroth Lab (AID 2284346; active = hit-call score of the fitted dose curve at least 0.9, where 1 is the maximum; inactive = score below 0.9)
Procedure, shortened: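 Percent Sox2-positive cells was scored by high-content imaging of 5 fields per well. Positivity cutoff was 5x BMAD over the directed endoderm control, and the DMSO median was subtracted. Cells were RUES2-GLR, dosed twice at 24-h intervals over 48 h of differentiation (1 nM-200 uM).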

[11] = test system: SRY-box transcription factor 17 (SOX17) Protein Expression, Deisenroth Lab, SOX17 (gene 64321); assay: CCTE_Deisenroth_DEVTOX-GLR_Endo_SOX17: CCTE's DevTox GLR-Endo Assay Evaluation of SRY-box transcription factor 17 (SOX17) Protein Expression, Deisenroth Lab (AID 2284413; active = hit-call score of the fitted dose curve at least 0.9, where 1 is the maximum; inactive = score below 0.9)
Procedure, shortened: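 RUES2-GLR human pluripotent cells were seeded 24 h, then differentiated toward endoderm for 48 h with two chemical exposures 24 h apart (10-point series, 1 nM - 200 uM). Nuclei-stained fixed cells were imaged; endpoint is percent change in SOX17+ cells versus 0.2% DMSO.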

[12] = test system: Brachyury (BRA) Protein Expression, TBXT (gene 6862); assay: CCTE_Deisenroth_DEVTOX-GLR_Endo_BRA: CCTE's DevTox GLR-Endo Assay Evaluation of Brachyury (BRA) Protein Expression, Deisenroth Lab (AID 2284417; active = hit-call score of the fitted dose curve at least 0.9, where 1 is the maximum; inactive = score below 0.9)
Procedure, shortened: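 RUES2-GLR pluripotent cells differentiated 48 h with two chemical exposures 24 h apart, 10-point range 1 nM - 200 uM. Percentage of BRA+ cells per total count by high-content imaging, minus 0.2% DMSO control.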

[13] = CCTE_Deisenroth_DEVTOX-GLR_Endo_CellCount: Viability Assessment in CCTE's DevTox GLR-Endo Assay, Deisenroth Lab (AID 2284420; active = hit-call score of the fitted dose curve at least 0.9, where 1 is the maximum; inactive = score below 0.9)
Procedure, shortened: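 RUES2-GLR pluripotent cells seeded 24 h, then differentiated 48 h in defined media with two chemical exposures 24 h apart. Nuclei counted by high-content imaging; 10-point 1 nM–200 uM series; percent change versus 0.2% DMSO.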

[14] = test system: SRY-box transcription factor 17 (SOX17) Protein Expression, Deisenroth Lab, SOX17 (gene 64321); assay: CCTE_Deisenroth_DEVTOX-GLR_Pluri_SOX17: CCTE's DevTox GLR-Pluri Assay Evaluation of SRY-box transcription factor 17 (SOX17) Protein Expression, Deisenroth Lab (AID 2284427)
Procedure, shortened: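 RUES2-GLR pluripotent cells were induced toward endoderm over 48 h and received two compound doses 24 h apart, in a 10-point series from 1 nM to 200 uM. The percentage of SOX17+ cells among total cells was measured by high-content imaging and reported minus the 0.2% DMSO control.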

[15] = test system: SRY-box transcription factor 2 (SOX2) Protein Expression, Deisenroth Lab, SOX2 (gene 6657); assay: CCTE_Deisenroth_DEVTOX-GLR_Pluri_SOX2: CCTE's DevTox GLR-Pluri Assay Evaluation of SRY-box transcription factor 2 (SOX2) Protein Expression, Deisenroth Lab (AID 2284428; active = hit-call score of the fitted dose curve at least 0.9, where 1 is the maximum; inactive = score below 0.9)
Procedure, shortened: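 RUES2-GLR human pluripotent cells, two exposures 24 h apart over 48 h differentiation; 10-point series 1 nM - 200 uM. High-content imaging gives SOX2+ cells divided by cell count, reported as percent change versus 0.2% DMSO.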

[16] = test system: Brachyury (BRA) Protein Expression, Deisenroth Lab, TBXT (gene 6862); assay: CCTE_Deisenroth_DEVTOX-GLR_Pluri_BRA: CCTE's DevTox GLR-Pluri Assay Evaluation of Brachyury (BRA) Protein Expression, Deisenroth Lab (AID 2284429)
Procedure, shortened: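 Percent BRA+ cells (BRA+ count over total cells) by high-content imaging of fixed RUES2-GLR cultures, corrected by 0.2% DMSO control. Cells received two doses over 48-hour differentiation, 1 nM–200 uM, n=4 experiments.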

[17] = CCTE_Deisenroth_DEVTOX-GLR_Pluri_CellCount: Viability Assessment in CCTE's DevTox GLR-Pluri Assay Evaluation of Total Cell Counts, Deisenroth Lab (AID 2284430; active = hit-call score of the fitted dose curve at least 0.9, where 1 is the maximum; inactive = score below 0.9)
Procedure, shortened: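 Cytotoxicity readout: fluorescent nuclei counts by high-content imaging, expressed as percent change relative to 0.2% DMSO. Human RUES2-GLR pluripotent line differentiated 48 h, dosed twice at 24-h intervals across 1 nM - 200 uM (10 points).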

Measured: AC50

O=C(O)c1ccc(O)cc1O
inactive: [1] | [2] | [3] | [4]

CC1(C)O[C@@H]2C[C@H]3[C@@H]4CCC5=CC(=O)C=C[C@]5(C)[C@H]4[C@@H](O)C[C@]3(C)[C@]2(C(=O)CO)O1
inactive: [1] | [3] | [5]

c1ccc(SCCSc2ccccc2)cc1
inactive: [1] | [3] | [5]

NC(Cc1ccccc1)C(=O)O (stereo not given)
inactive: [1] | [2] | [4]

O=C(O)CCS
inactive: [1] | [2] | [5] | [4]

CC(C)=CCC[C@@](C)(O)[C@H]1CC=C(C)CC1
inactive: [1] | [3]

CC(C)(C)NCCO
inactive: [1] | [2] | [5] | [4]

CCCCCCCCCCCCOCCCN
inactive: [1] | [2] | [4]

NC(=O)Nc1nc2ccccc2[nH]1
inactive: [1] | [2] | [3] | [4]

CC1CCCC(=O)C1=O (stereo not given)
inactive: [1] | [2] | [4]

O=CC1CC=CCC1 (stereo not given)
inactive: [1] | [2] | [5] | [4]

CC1=C(C(=O)O)N2C(=O)[C@@H](NC(=O)[C@H](N)c3ccccc3)[C@H]2SC1
inactive: [1] | [3]

C#CCN[C@@H]1CCc2ccccc21
inactive: [1] | [2] | [3] | [4]

C1COCCO1
inactive: [1] | [3] | [5]

O=C(OC1C[C@@H]2CC3C[C@H](C1)N2CC3=O)c1c[nH]c2ccccc12 (stereo not given in full)
inactive: [1] | [2] | [5]

Nc1nc(-c2ccc([N+](=O)[O-])cc2)cs1
inactive: [1] | [3] | [5] | [4]

C=CCCCC
inactive: [1] | [2] | [5] | [4]

CCN(CC)CCOC(=O)C1(c2ccccc2)CCCC1
inactive: [1] | [2] | [3] | [4]

CCCCCCCCCCCCCCCC/C=C/C1CC(=O)OC1=O (stereo not given)
inactive: [1] | [3]

CO[C@H]1/C=C/O[C@@]2(C)Oc3c(C)c(O)c4c(O)c(c5c(nc6cc(C)ccn65)c4c3C2=O)NC(=O)/C(C)=C\C=C\[C@H](C)[C@H](O)[C@@H](C)[C@@H](O)[C@@H](C)[C@H](OC(C)=O)[C@@H]1C
inactive: [1] | [2] | [4]

C=CC(=O)OCCOCCOCCOCCOC(=O)C=C
inactive: [1] | [3] | [4]

S=C=Nc1ccc(N=C=S)cc1
inactive: [1] | [3] | [5] | [4]

CN1C(=O)c2ccc([N+](=O)[O-])cc2C1=O
inactive: [1] | [3] | [5] | [4]

C#C[C@]1(O)CC[C@H]2[C@@H]3CCC4=CC(=O)CC[C@@H]4[C@H]3C(=C)C[C@@]21CC
inactive: [1] | [3] | [4] | [6]

O=C1NCCN1CCO
inactive: [1] | [3] | [5] | [4]

CN(C)CC[C@@H](c1ccc(Cl)cc1)c1ccccn1
inactive: [1] | [3] | [4]

COc1cc(Nc2c(C#N)cnc3cc(OCCCN4CCN(C)CC4)c(OC)cc23)c(Cl)cc1Cl
active: [3] 10.9 µM | [4] 7.74 µM
inactive: [1]

CCCC(=O)C(=O)O
inactive: [1] | [3] | [5] | [4]

O=[N+]([O-])c1c(Cl)cc(Cl)cc1Cl
inactive: [1] | [5]

c1ccc2c(c1)Sc1ccccc1N2CCN1CCCC1
inactive: [1] | [3] | [4]

OC(CCCN1CCCCC1)(c1ccccc1)c1ccccc1
inactive: [1] | [5]

C=C(C)C(=O)OC1CC(C)CC(C)(C)C1 (stereo not given)
inactive: [1] | [3] | [4]

Cc1cc(O)ccc1O
inactive: [1] | [3] | [5] | [4]

CC(=O)Nc1ncc([N+](=O)[O-])s1
inactive: [1] | [3] | [5] | [4]

Nc1ncnc2c1ncn2[C@@H]1O[C@H](COP(=O)(O)O)[C@@H](O)[C@H]1O
inactive: [1] | [3] | [4]

CC(=O)NC[C@H]1CN(c2ccc(N3CCOCC3)c(F)c2)C(=O)O1
inactive: [1] | [3] | [5] | [4]

C[C@@H](O)[C@H]1C(=O)N2C(C(=O)O)=C([C@H]3CCCO3)S[C@H]12
inactive: [1] | [5] | [4]

CCOc1cc(NC(C)=O)ccc1C(=O)OC
inactive: [1] | [3] | [5] | [4]

CCCCCCCCCCCCCCC1CO1 (stereo not given)
inactive: [1] | [3] | [4]

O=Cc1ccc(C(=O)O)cc1
inactive: [1] | [5] | [4]

CCCCCCCCCCCCCCCCN(C)C
inactive: [1] | [5] | [4]

Cc1ccc2ccccc2c1[N+](=O)[O-]
inactive: [1] | [3] | [4]

CC(C)NC[C@@H](O)COc1cccc2ccccc12
inactive: [1] | [3] | [5] | [4]

O=C1OC(=O)c2cccc3cccc1c23
inactive: [1] | [3] | [4]

Nc1nc2c(ncn2COCCO)c(=O)[nH]1
not listed: [2] | [5] | [6]
inactive: all other assays above
